Data published in PubChem BioAssay (NCI).
This is part of a sample that, as a whole, favours compounds with a hit. Of some 83,000 tested, about 20% had one in any assay.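 Plates (96-well) were seeded with cells, treated with compound at one concentration, and incubated for 48 hours before percent growth was determined.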 Active and inactive are the calls of the source. Rule for the calls: active = growth percent below 10; inactive = the rest.

Key:
Assay in all cases: NCI-60 one-dose screen, 48 h (100 = growth as untreated, 0 = no growth, -100 = all killed)
Settings in all cases: 10 µM unless noted
[1] = tested on: NCI-H23 lung
[2] = tested on: NCI-H226 lung
[3] = tested on: NCI-H322M lung
[4] = tested on: HOP-62 NSCLC
[5] = tested on: NCI-H460 lung
[6] = tested on: HOP-92 NSCLC
[7] = tested on: NCI-H522 lung
[8] = tested on: A549/ATCC NSCLC
[9] = tested on: 786-0 renal
[10] = tested on: COLO 205 colon
[11] = tested on: DU-145 prostate
[12] = tested on: K-562 leukemia
[13] = tested on: MALME-3M melanoma
[14] = tested on: MDA-MB-231 breast
[15] = tested on: RXF 393 renal
[16] = tested on: SF-268 CNS
[17] = tested on: SF-295 CNS
[18] = tested on: SF-539 CNS
[19] = tested on: UACC-257 melanoma
[20] = tested on: M14 melanoma

Measured: growth

COc1ccc2c(c1)c(-c1nc(-c3c[nH]c4ncccc34)cs1)cn2CCNC(=O)OC(C)(C)C
inactive: [1] 70.6% | [2] 72% | [3] 82.6% | [4] 64.1% | [5] 82.2% | [6] 54.9% | [7] 61% | [8] 72.6% | [9] 73.6% | [10] 84.6% | [11] 89.3% | [12] 62.4% | [13] 103% | [14] 53.2% | [15] 83.1% | [16] 83.5% | [17] 85.1% | [18] 66.5% | [19] 98.5% | [20] 69.3%

Cc1ccc(Sc2sc(-c3ccccc3)nc2[P+](c2ccccc2)(c2ccccc2)c2ccccc2)cc1
active: [1] -12.2% | [2] -3.15% | [3] -19.1% | [4] -0.272% | [5] -19.1% | [6] -40.4% | [7] -5.65% | [8] 6.14% | [9] 6.12% | [10] -25.3% | [12] 2.4% | [13] -22.4% | [14] -29.5% | [15] -21.5% | [17] -20.9% | [19] 2.98% | [20] -7.46%
inactive: [11] 10.7% | [16] 15.5% | [18] 11.8%

COc1cc(/C=C2\C(=O)N(CC(O)COc3cc(O)c4c(=O)cc(-c5ccccc5)oc4c3)c3ccccc32)cc(OC)c1O (stereo not given)
inactive: [1] 88.8% | [2] 99.7% | [3] 96.5% | [4] 87.9% | [5] 85% | [6] 82.4% | [7] 64.1% | [8] 95.4% | [9] 98% | [10] 113% | [11] 85.6% | [12] 71.4% | [13] 99.1% | [14] 84.6% | [15] 101% | [16] 80% | [17] 95.1% | [18] 88.1% | [19] 110% | [20] 88.7%

O=C(/C=C/c1ccc2ccccc2c1)Nc1ncc(Cc2ccccc2)s1
inactive: [1] 80.3% | [2] 46% | [3] 46.3% | [4] 56.7% | [5] 30.8% | [6] 78.2% | [7] 72.8% | [8] 21.6% | [9] 34.2% | [10] 55.8% | [11] 70.4% | [12] 70.6% | [13] 51% | [14] 28.5% | [15] 93.3% | [16] 73.8% | [17] 36.8% | [18] 78.2% | [19] 94.8% | [20] 59.8%

Cc1ccc(-c2ccc(/C=C(\C#N)c3nc(-c4ccco4)cs3)o2)cc1
inactive: [1] 95% | [2] 92.7% | [3] 90.2% | [4] 97.5% | [5] 99.3% | [6] 100% | [7] 96.4% | [8] 103% | [9] 106% | [10] 99.1% | [11] 108% | [12] 95% | [13] 109% | [14] 93% | [15] 136% | [16] 107% | [17] 96.6% | [18] 103% | [19] 113% | [20] 93.7%

N#CC1=C(N)Oc2c(sc3c(F)cccc23)C1c1ccc(Cl)cc1 (stereo not given)
inactive: [1] 43.7% | [2] 74.9% | [3] 55.1% | [4] 28.8% | [5] 13.1% | [6] 36.9% | [8] 38% | [9] 21.1% | [10] 38.4% | [11] 41% | [12] 14.2% | [13] 57.9% | [14] 43.5% | [16] 45.3% | [17] 20.2% | [19] 66.4%
active: [7] 6.14% | [15] 9.87% | [18] -0.306% | [20] -26.1%

Cc1ccc(C)c2c1CCC2C(C)C (stereo not given)
inactive: [1] 91.9% | [2] 98.6% | [3] 97.9% | [4] 101% | [5] 105% | [6] 93.6% | [7] 94.8% | [8] 87.2% | [9] 98.7% | [10] 104% | [11] 103% | [12] 90.4% | [13] 101% | [14] 99.6% | [15] 112% | [16] 96.8% | [17] 102% | [18] 97.5% | [19] 89.6% | [20] 95%

Cc1cccc(C)c1NC(=O)CSC(=S)N1CCN(CCOCCO)CC1
inactive: [1] 100% | [2] 117% | [3] 85.8% | [4] 105% | [5] 114% | [6] 110% | [7] 90% | [8] 101% | [9] 96.4% | [10] 113% | [11] 101% | [12] 96% | [13] 87.3% | [14] 116% | [15] 125% | [16] 93.9% | [17] 95.9% | [18] 94.3% | [19] 112% | [20] 100%
